Bioassay records (PubChem BioAssay)
HT1080-NT tox: qHTS for induction of synthetic lethality in tumor cells producing 2HG: qHTS for the HT-1080-NT fibrosarcoma cell line | HT-1080-NT fibrosarcoma viability, CellTiter-Glo ATP luminescence, 48 h | 360,000 tested, 1.6% active | Potency, µM (doses to about 46.1 µM), most hits filed as cytotoxic;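 note: NT is the 2HG producing partner of a matched IDH1 knockdown line; nearly all actives have a fitted effect of over 55% in size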
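HT-1080-NT; 750 cells/well; 5% FBS RPMI; 48 h compound, 37 degrees C; CellTiter-Glo luminescence; curve fitting and curve-class assignment.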
HT1080 IDH1KD tx: qHTS for induction of synthetic lethality in tumor cells producing 2HG: qHTS for the HT-1080-IDH1KD cell line; Potency, µM (series often up to 46.1 µM), hits mostly cytotoxic; 360,000 tested, 2% active; HT-1080 IDH1 knockdown viability, ATP luminescence, 48 h
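IDH1KD HT-1080 cells, 750/well, RPMI + 5% FBS; compound pinned after 2 h settling; 48 h, 37 °C; CellTiter-Glo luminescence; % activity normalised to DMSO and no-cell wells; curves fitted, classed by r2 and efficacy.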
ALOX12 inh: Primary qHTS assay for inhibitors of human arachidonate 12S-lipoxygenase (ALOX12): Round 2 | purified 12hLO, xylenol orange hydroperoxide absorbance | Potency, µM (doses to about 108 µM), hits mostly inhibitors | 580,000 tested, 1.1% active | AID 1671190, 2021
Target sequence (P18054 whole entry, looked up): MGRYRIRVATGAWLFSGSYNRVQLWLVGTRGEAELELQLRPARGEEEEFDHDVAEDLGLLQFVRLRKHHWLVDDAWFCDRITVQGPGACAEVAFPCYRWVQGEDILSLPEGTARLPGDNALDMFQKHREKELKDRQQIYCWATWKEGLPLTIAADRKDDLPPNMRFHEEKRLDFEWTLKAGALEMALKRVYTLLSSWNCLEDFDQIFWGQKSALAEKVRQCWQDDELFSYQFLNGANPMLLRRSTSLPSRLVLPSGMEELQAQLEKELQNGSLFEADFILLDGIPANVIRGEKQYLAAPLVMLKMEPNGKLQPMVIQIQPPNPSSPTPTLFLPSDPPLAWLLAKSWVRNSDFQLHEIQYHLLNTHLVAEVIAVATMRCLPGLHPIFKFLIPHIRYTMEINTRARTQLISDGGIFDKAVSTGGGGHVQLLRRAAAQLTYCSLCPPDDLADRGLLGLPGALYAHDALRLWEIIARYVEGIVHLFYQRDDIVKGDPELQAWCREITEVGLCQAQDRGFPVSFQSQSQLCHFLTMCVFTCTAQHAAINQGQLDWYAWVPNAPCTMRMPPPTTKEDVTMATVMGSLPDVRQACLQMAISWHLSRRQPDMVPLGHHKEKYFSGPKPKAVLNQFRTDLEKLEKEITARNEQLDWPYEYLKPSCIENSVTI
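Purified human 12hLO (150 nM final) in 25 mM Hepes, 0.01% Triton X-100, pH 7.0 was preincubated 15 min at room temperature with compound. Then 40 uM arachidonic acid was added, 30 min. Hydroperoxide was read by Fe-XO absorbance ratio 573/405 nm.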
TDP1 cell CPT: qHTS for Inhibitors of human tyrosyl-DNA phosphodiesterase 1 (TDP1): qHTS in cells in presence of CPT. chicken DT40 Tdp1-/-;hTDP1 cells + 20 nM CPT, ATP luminescence, 48 h. 420,000 tested, 12% active. Potency, µM (top dose mostly 46.2 µM), hits mostly inhibitors; note: nearly all actives have a fitted effect of over 55% in size
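Cell growth measured by CellTiter-Glo luminescence after a minimum 48 h, 37 C compound exposure with 20 nM CPT in Tdp1-knockout DT40 cells stably expressing hTDP1, seeded 400/well; qHTS titration format.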
IL-1B inflam inh: qHTS for Inhibitors of Inflammasome Signaling: IL-1-beta AlphaLISA Primary Screen; 360,000 tested, 4.7% active; THP-1 LPS/ATP IL-1B secretion, AlphaLISA, 16 h; active compounds read low; activity change, % at 57.5 µM; in the data active = activity change below about -50%; inconclusive = mostly about -30% to -49%
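Secreted IL-1B measured by AlphaLISA bead assay after 16 h compound exposure of THP-1 cells; compounds (final up to 57.5 uM) added 1 h before LPS (250 ng/mL) and ATP (1.25 mM) stimulation; lower signal means less secretion.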
DT40 TDP1 no CPT: qHTS for Inhibitors of human tyrosyl-DNA phosphodiesterase 1 (TDP1): qHTS in cells in absence of CPT; 420,000 tested, 15% active; Potency, µM (top dose mostly 46.2 µM), actives largely listed as inhibitors; AID 686978, 2013; DT40 Tdp1-/- hTDP1 cells, no CPT, ATP luminescence, 48 h; note: nearly all actives have a fitted effect of over 55% in size
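Stably hTDP1-transfected Tdp1-null chicken DT40 cells were treated with library compounds minus camptothecin and grown for at least 48 hr at 37 °C, after which cellular ATP was quantified by luminescence.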
A number is an active result; . = inactive; ? = inconclusive; / = no result shown; ! = not confirmed by another sample; [ ] = another dose, or the depositor's remark. Many of the other results were omitted from the sample, so hits are more common in it than they were. Unless noted, calls come from the whole dose curve; as a rule, active = well fitted curve in the direction sought with a large enough effect; inconclusive = small, poorly fitted or top-dose-only effect, or another doubt; inactive = no such curve, though single readings can be large; an effect the other way counts as inactive or inconclusive.

SMILES	HT1080-NT tox	HT1080 IDH1KD tx	ALOX12 inh	TDP1 cell CPT	IL-1B inflam inh	DT40 TDP1 no CPT
Cc1cc(NC(=O)c2ccc(S(=O)(=O)N3CCOCC3)cc2)nc2c1c(=O)oc1ccccc12	/	/	.	/	/	/
COc1ccc2nc(N(CCN(C)C)C(=O)c3ccc4c(c3)OCCO4)sc2c1	.	.	?	.	.	.
CCO[C@@H]1OC(C(=O)N2CCCCCCC2)=C[C@H](c2ccc(C(F)(F)F)cc2)[C@H]1CCCO	.	.	.	?	.	23µM
Cc1ccc(/C=C/C(=O)c2cc(C)ccc2O)cc1	/	/	.	/	/	/
Cc1ccc(CNC(=O)Cn2c(SCC(=O)Nc3ccc(F)cc3)nc3ccccc32)cc1	/	/	.	?	/	?
Cc1cc(-c2nc(-c3ccncc3)no2)ccc1[N+](=O)[O-]	.	.	?	15µM	.	?
COc1ccc(NC(=O)CN(C)CC(=O)Nc2ccccc2)cc1	/	/	.	/	/	/
CCOC(=O)C[C@H]1c2cc(F)ccc2S(=O)(=O)N1Cc1cc(OC)c(OC)c(OC)c1	/	/	/	10µM	/	11µM
COc1cc(/C=N/NC(=S)NC2CC3CCC2C3)ccc1O (stereo not given)	.	.	?	?	.	?
NC(=O)N1CCC2(CC1)NC(=O)N(c1ccccc1)N2	10µM	6.5µM	?	.	.	.
Cc1cc(C)c(/C=C/c2onc(C)c2S(=O)(=O)N2CCC(C(=O)Nc3ccc(Cl)c(C(F)(F)F)c3)CC2)c(C)c1	/	/	.	4.11µM	/	5.8µM
Cc1ccc2c(c1)NC(c1cccnc1)=NC(c1ccc(F)cc1)=N2	/	/	.	?	/	5.8µM
CNc1oc(-c2ccc(Cl)cc2)nc1S(=O)(=O)c1ccc2c(c1)OCCO2	/	/	.	/	/	/
Cc1noc(C)c1S(=O)(=O)NCCc1ncc(C)n1C1CCC1	/	/	.	/	/	/
Cc1ccc(NC(=O)c2cc(S(=O)(=O)NCCC3=CCCCC3)ccc2F)cc1	.	.	.	?	-65	?
CCSc1cc(C)nc2ncnn12	.	.	.	.	.	.
COc1ccc(CCNc2ncnc3c2c(-c2ccccc2)cn3-c2ccc(F)cc2)cc1OC	/	/	.	15µM	/	15µM
N#CCOc1ccc2[nH]cc(C(C(=O)O)N3CCN(Cc4cccnc4)CC3)c2c1 (stereo not given)	/	/	.	/	/	/
CCOc1ccc(/C=C2\C(=O)c3ccccc3OC2c2ccccc2)cc1 (stereo not given)	.	.	.	?	.	18µM
CCC(=O)Nc1ccccc1-c1nc2ccccc2n(CC(=O)Nc2ccccc2OC)c1=O	/	/	.	5.8µM	/	5.8µM
Cc1cccc(CN2C(=O)N(c3ccc(C(C)C)cc3)S(=O)(=O)c3ccccc32)c1	/	/	.	?	/	23.1µM
O=C(c1ccco1)N(CC1CCCO1)c1nc(-c2ccccc2)cs1 (stereo not given)	?	?	.	?	.	23µM
CC1CCN(C(=O)c2c(NC(=O)c3ccccc3F)sc3c2CCC(C(C)(C)C)C3)CC1 (stereo not given)	/	/	.	.	/	.
Cc1ccc(C2NC(=O)c3sc(=S)n(-c4ccccc4)c3N2)cc1 (stereo not given)	.	.	?	23µM	.	.
Cn1cccc1-c1cc(C(=O)N/N=C/c2cc(Br)ccc2O)[nH]n1	?	?	?	5.8µM	.	4.1µM
SMILES	HT1080-NT tox	HT1080 IDH1KD tx	ALOX12 inh	TDP1 cell CPT	IL-1B inflam inh	DT40 TDP1 no CPT
O=C1CCC(c2ccccc2)=NN1c1ccccc1	/	/	.	/	/	/
O=C(NCc1ccc(F)cc1)c1ccc2c(c1)CNCCO2	/	/	.	/	/	/
Cc1ccc(C)c(S(=O)(=O)c2nnn3c2nc(NC(C)C)c2sccc23)c1	/	/	.	23.1µM	/	?
Cc1ccccc1C(=O)N1CCC(C(=O)N(C)CCOc2ccccc2)CC1	.	.	.	?	.	?
COCCNC(=O)CCCN1C(=O)COc2ccc(C(=O)COc3ccc(Cl)cc3C)cc21	/	/	.	/	/	/
COc1ccccc1Oc1ncccc1CNC(=O)c1ccccc1SC	/	/	.	/	/	/
Cc1cc(C(=O)CN2C(=O)NC3(CCCc4ccccc43)C2=O)c(C)n1Cc1cccs1 (stereo not given)	.	.	.	16µM	?	?
COc1ccc(S(=O)(=O)N2CCCCCC2)cc1C(=O)N(C)CC(=O)Nc1ccc(Cl)c(Cl)c1	.	.	.	?	-59	?
O=C(NC1C[C@H]2CC[C@@H](C1)N2C(=O)COc1ccccc1)c1ccncc1 (stereo not given in full)	/	/	.	/	/	/
CN(C(=O)c1ccccc1C(=O)OCC(=O)NCc1cccs1)C1CCCCC1	.	.	.	.	.	.
CC(=O)N1CCc2cc(S(=O)(=O)NCCC(=O)N3CCN(Cc4ccccc4)CC3)ccc21	.	.	.	?	.	21µM
COc1ccccc1CNc1cc(-c2cccnc2)ncn1	/	/	?	?	/	.
CN1CCN(c2ccccc2NC(=O)c2ccc(OCc3ccccc3)cc2)CC1	?	23.1µM	?	16.4µM	-54.6	?
CCCCCc1cc(=O)oc2c(C(CCN(CC)CC)c3cc(OC)c(OC)c(OC)c3)c(OC)cc(OC)c12 (stereo not given)	?	18µM	?	?	?	18µM
Cc1ccc(CN2C(=O)N(c3ccc(C)c(Cl)c3)S(=O)(=O)c3ccccc32)cc1	/	/	.	?	/	?
Cc1cc(CN2CCC(N3CCNC3=O)CC2)no1	/	/	.[12.5 µM]	/	/	/
COc1ccc(OC)c(CCNC(=O)C(C)n2nc(C)c3c(C)n(-c4ccccc4)nc3c2=O)c1 (stereo not given)	.	.	.	?	.	?
O=C(C1CCCCC1)N1CCN=C1SCc1cccc([N+](=O)[O-])c1	.	.	.	?	-94	?
